# Values without a mark were called inactive. Results filed as inconclusive are left out. Where a call stands in place of a potency, no number is given. Active and inactive are the calls of the source. Unless noted, calls come from the whole dose curve; as a rule, active = well fitted curve in the direction sought with a large enough effect in the repeat runs; inconclusive = weak or mixed curves; inactive = no such curve, though single readings can be large; an effect the other way counts as inactive or inconclusive.
# Tests used:
# [1] = qHTS assay to identify small molecule antagonists of the estrogen receptor alpha (ER-alpha) signaling pathway using the BG1 cell line in the presence of 0.1 nM 17-beta-estradiol - cell viability counter screen (AID 1259241); note: nearly all actives have a fitted effect of over 40% in size; note: potency is the fitted concentration of half-maximal effect
# In short: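 Cytotoxicity counter-screen: live-cell protease activity measured by fluorescence (30 min reagent step) in the same wells. Cells were VM7Luc4E2 with endogenous ER-alpha and ERE-driven luciferase, treated 22 hr at 37C alongside 0.1 nM 17beta-estradiol final.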
# [2] = qHTS assay to identify small molecule antagonists of the androgen receptor (AR) signaling pathway using the MDA cell line in the presence of 0.5 nM R1881 - cell viability counter screen (AID 1259242); note: nearly all actives have a fitted effect of over 45% in size; note: potency is the fitted concentration of half-maximal effect
# In short: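 Concentration-response screen of compounds for toxicity in MDA-kb2 reporter cells: 16 hr at 37C with 0.5 nM R1881, endpoint live-cell protease fluorescence measured in the reporter wells.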
# [3] = qHTS assay to identify small molecule HDAC inhibitors (AID 1259364); note: potency is the fitted concentration of half-maximal effect;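 note: wild-type HCT-116 cells with endogenous class I/II HDAC activity; nearly all actives have a fitted effect of over 45% in size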
# In short: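 Screening used wild-type human colon HCT-116 cells incubated overnight, dosed with compounds for 2 hours, and assayed with a homogeneous luminogenic HDAC I/II reagent for 30 minutes at room temperature.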
# [4] = qHTS assay to identify small molecule HDAC inhibitors - cell viability counter screen (AID 1259365); note: nearly all actives have a fitted effect of over 50% in size; note: potency is the fitted concentration of half-maximal effect
# In short: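 CellTiter-Glo luminescence (30 min, room temperature) reported viability after a 2 h compound exposure at 37 C. Cells: wild-type HCT-116, 1,500 per well, seeded the night before.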
# [5] = qHTS assay to identify small molecule antagonists of the sonic hedgehog signaling (Shh) pathway - cell viability counter screen (AID 1259367); note: nearly all actives have a fitted effect of over 55% in size; note: potency is the fitted concentration of half-maximal effect
# In short: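 Fluorescence read-out (CellTiter-Fluor, 1 hr at 37C) taken after 23 hr compound treatment of 3T3 Gli1-Luc cells stimulated with conditioned medium. Cells were seeded at 2,000 per well and pre-incubated 4 hr.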
# [6] = qHTS assay to identify small molecule agonists of the sonic hedgehog signaling (Shh) pathway (AID 1259368; calls by dose curve;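 note: NIH/3T3-derived 3T3Gli1-Luc cells carrying a stable Gli1-driven firefly luciferase reporter; series mostly up to about 92 µM; nearly all actives have a fitted effect of over 15% in size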)
# In short: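 Hedgehog pathway agonism scored by increased firefly luciferase luminescence in 3T3Gli1-Luc cells treated 24 hr at 37 C; detection used a 30 min room-temperature reagent incubation.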
# [7] = qHTS assay to identify small molecule antagonists of the sonic hedgehog signaling (Shh) pathway (AID 1259369; calls by dose curve; note: nearly all actives have a fitted effect of over 45% in size; note: potency is the fitted concentration of half-maximal effect)
# In short: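 NIH/3T3 stable Gli1-Luc clone, 2,000 cells/well, 4hr settle; cpd + conditioned medium 24hr; Luc reagent 30min RT; luminescence.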
# [8] = biological target: Estrogen receptor beta (Homo sapiens) (UniProt Q92731); experiment: qHTS assay to identify small molecule agonists of the estrogen receptor beta (ER-beta) signaling pathway (AID 1259377; active = well fitted activation curve with a large enough effect in the signal ratio in the repeat runs, not every such curve was filed as active; the % refers to the signal ratio)
# Sequence of Estrogen receptor beta (Homo sapiens) (Q92731 whole entry, looked up): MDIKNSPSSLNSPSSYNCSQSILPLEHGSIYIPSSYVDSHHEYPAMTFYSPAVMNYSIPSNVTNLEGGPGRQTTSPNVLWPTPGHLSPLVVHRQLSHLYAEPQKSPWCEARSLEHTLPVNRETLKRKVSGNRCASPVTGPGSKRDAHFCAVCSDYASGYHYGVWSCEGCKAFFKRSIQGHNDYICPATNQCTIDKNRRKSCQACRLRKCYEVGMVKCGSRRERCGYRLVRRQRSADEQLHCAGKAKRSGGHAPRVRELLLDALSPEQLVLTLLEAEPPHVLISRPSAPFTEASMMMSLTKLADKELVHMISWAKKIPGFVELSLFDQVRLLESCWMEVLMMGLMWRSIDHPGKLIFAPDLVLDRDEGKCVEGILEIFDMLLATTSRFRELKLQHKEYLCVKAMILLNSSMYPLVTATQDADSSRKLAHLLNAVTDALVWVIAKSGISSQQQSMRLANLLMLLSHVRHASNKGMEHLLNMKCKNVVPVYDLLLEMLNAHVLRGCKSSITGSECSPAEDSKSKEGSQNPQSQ
# In short: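 Ratiometric beta-lactamase FRET read-out came after 2 h substrate loading at room temperature. It followed 16 h compound treatment at 37C of GripTite HEK293T cells carrying a UAS-bla reporter, plated in 2% charcoal-stripped FBS medium.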
# [9] = qHTS assay to identify small molecule agonists of the androgen receptor (AR) signaling pathway in the presence of an antagonist - cell viability counter screen (AID 1259379); note: nearly all actives have a fitted effect of over 25% in size; note: potency is the fitted concentration of half-maximal effect
# In short: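 MDA-kb2 viability measured by CellTiter-Fluor fluorescence in the same wells as the luciferase signal; nilutamide 3.0uM final; 15-point compound titration; 16 hr at 37C.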
# [10] = qHTS assay to identify small molecule agonists or antagonists of the thyroid stimulating hormone receptor (TSHR) signaling pathway - wild type cell line counter screen (AID 1259384; calls by dose curve)
# In short: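 Wild-type Hek293 cells, 800/well, 18 h at 37C, then compound with Ro20-1724 for 30 min RT. cAMP by HTRF (cAMP-d2/anti-cAMP cryptate), 1 h RT, fluorescence read. 15 concentrations, triplicates.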
# [11] = biological target: Thyrotropin receptor (Homo sapiens) (UniProt P16473); experiment: qHTS assay to identify small molecule antagonists of the thyroid stimulating hormone receptor (TSHR) signaling pathway (AID 1259385; calls by dose curve; note: nearly all actives have a fitted effect of over 20% in size; note: potency is the fitted concentration of half-maximal effect)
# Sequence of Thyrotropin receptor (Homo sapiens) (P16473 whole entry, looked up): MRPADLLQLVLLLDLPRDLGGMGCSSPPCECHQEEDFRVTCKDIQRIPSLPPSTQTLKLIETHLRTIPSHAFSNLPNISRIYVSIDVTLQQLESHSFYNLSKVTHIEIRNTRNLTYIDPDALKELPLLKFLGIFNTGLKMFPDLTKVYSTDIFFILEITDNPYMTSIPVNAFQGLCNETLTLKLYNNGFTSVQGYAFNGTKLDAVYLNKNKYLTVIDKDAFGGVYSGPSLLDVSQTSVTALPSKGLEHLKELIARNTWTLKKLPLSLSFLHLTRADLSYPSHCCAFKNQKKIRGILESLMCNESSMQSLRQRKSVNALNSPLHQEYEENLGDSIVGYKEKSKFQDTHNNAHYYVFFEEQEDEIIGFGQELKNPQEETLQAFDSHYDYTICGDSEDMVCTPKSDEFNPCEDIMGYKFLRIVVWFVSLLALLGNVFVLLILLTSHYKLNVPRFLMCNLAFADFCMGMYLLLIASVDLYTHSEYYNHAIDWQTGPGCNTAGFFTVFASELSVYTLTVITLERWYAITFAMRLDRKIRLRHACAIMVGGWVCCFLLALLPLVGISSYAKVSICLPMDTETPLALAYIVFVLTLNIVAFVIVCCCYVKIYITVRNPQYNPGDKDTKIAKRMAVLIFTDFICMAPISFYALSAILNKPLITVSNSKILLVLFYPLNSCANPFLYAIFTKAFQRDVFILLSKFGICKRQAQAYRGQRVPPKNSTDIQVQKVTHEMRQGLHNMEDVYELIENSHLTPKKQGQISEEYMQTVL
# In short: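 TSHR-HEK293 cells (800/well) plated 18 h, then compounds with Ro20-1724 and TSH at 1.5 ng/mL final, 30 min at room temperature. cAMP quantified by HTRF (cAMP-d2/anti-cAMP-cryptate, 1 h); 15 concentrations in triplicate.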
# [12] = qHTS assay to identify small molecule agonists of the sonic hedgehog signaling (Shh) pathway - cell viability counter screen (AID 1259366); note: nearly all actives have a fitted effect of over 50% in size; note: potency is the fitted concentration of half-maximal effect
# In short: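 Cytotoxicity counter screen: CellTiter-Fluor reagent added after 23 h compound exposure, then 1 h at 37C and fluorescence read. Cells were 3T3 Gli1-Luc, seeded 2,000 per well and dosed 4 h post-plating.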
# [13] = biological target: Estrogen receptor beta (Homo sapiens) (UniProt Q92731); experiment: qHTS assay to identify small molecule antagonists of the estrogen receptor beta (ER-beta) signaling pathway (AID 1259378; active = well fitted inhibition curve with a large enough effect in the signal ratio in the repeat runs, not every such curve was filed as active; the % refers to the signal ratio)
# In short: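 ER-beta-UAS-bla HEK293T cells in 2% charcoal-stripped FBS medium treated with compound plus 1nM final 17-beta-estradiol for 16 hr at 37C. Beta-lactamase reporter read by FRET substrate fluorescence after 2 hours at room temperature.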
# [14] = qHTS assay to identify small molecule agonists of the estrogen receptor beta (ER-beta) signaling pathway - cell viability counter screen (AID 1259380); note: nearly all actives have a fitted effect of over 30% in size; note: potency is the fitted concentration of half-maximal effect
# In short: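 Measured: luminescence from CellTiter-Glo after 30 min at room temperature, added to wells already read for the LiveBLAzer FRET reporter (2 hr substrate); ER-beta-UAS-bla HEK293T cells had 16 hr compound treatment at 37C, 5% CO2.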
# [15] = qHTS assay to identify small molecule antagonists of the estrogen receptor beta (ER-beta) signaling pathway - cell viability counter screen (AID 1259382); note: nearly all actives have a fitted effect of over 55% in size; note: potency is the fitted concentration of half-maximal effect
# In short: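 Readout: luminescence, CellTiter-Glo, same wells as bla assay. System: ER-beta-UAS-bla GripTite HEK293T, 2% charcoal-stripped FBS. Exposure: compounds plus 1nM 17-beta-estradiol, 16 hr, 37C.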
# [16] = biological target: Androgen receptor (Homo sapiens) (UniProt P10275); experiment: qHTS assay to identify small molecule antagonists of the androgen receptor (AR) signaling pathway using the MDA cell line in the presence of 0.5 nM R1881 (AID 1259243); note: nearly all actives have a fitted effect of over 50% in size; note: potency is the fitted concentration of half-maximal effect
# Sequence of Androgen receptor (Homo sapiens) (P10275 whole entry, looked up): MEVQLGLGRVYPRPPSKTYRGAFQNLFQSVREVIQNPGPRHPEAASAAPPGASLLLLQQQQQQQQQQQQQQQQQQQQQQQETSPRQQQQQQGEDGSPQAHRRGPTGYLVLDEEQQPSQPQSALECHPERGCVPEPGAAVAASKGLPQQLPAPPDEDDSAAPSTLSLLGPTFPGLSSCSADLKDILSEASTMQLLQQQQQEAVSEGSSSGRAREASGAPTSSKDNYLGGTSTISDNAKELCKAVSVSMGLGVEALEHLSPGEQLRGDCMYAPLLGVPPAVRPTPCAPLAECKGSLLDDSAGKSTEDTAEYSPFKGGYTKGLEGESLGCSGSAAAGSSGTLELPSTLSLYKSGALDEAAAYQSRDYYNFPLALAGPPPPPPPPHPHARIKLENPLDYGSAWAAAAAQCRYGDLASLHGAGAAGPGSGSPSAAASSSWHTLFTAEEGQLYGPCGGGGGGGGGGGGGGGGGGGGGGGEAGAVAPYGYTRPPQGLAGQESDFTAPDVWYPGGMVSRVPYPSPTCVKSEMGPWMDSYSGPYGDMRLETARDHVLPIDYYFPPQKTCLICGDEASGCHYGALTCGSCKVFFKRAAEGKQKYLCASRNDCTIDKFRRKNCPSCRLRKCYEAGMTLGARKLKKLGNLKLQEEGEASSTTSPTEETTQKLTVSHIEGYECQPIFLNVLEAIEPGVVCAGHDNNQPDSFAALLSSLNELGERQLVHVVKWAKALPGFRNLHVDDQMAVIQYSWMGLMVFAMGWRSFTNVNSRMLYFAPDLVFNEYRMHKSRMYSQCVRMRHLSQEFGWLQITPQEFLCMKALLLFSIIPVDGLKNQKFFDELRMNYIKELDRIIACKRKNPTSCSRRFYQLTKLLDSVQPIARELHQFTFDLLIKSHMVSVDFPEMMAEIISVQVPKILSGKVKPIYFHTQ
# In short: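 With R1881 held at 0.5 nM (final), compound effects on MMTV-luciferase expression in MDA-kb2 cells were scored by luminescence after a 16 hr, 37C incubation.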
# [17] = biological target: Estrogen receptor (Homo sapiens) (UniProt P03372); experiment: qHTS assay to identify small molecule antagonists of the estrogen receptor alpha (ER-alpha) signaling pathway using the BG1 cell line in the presence of 0.1 nM 17-beta-estradiol (AID 1259244); note: nearly all actives have a fitted effect of over 50% in size
# Sequence of Estrogen receptor (Homo sapiens) (P03372 whole entry, looked up): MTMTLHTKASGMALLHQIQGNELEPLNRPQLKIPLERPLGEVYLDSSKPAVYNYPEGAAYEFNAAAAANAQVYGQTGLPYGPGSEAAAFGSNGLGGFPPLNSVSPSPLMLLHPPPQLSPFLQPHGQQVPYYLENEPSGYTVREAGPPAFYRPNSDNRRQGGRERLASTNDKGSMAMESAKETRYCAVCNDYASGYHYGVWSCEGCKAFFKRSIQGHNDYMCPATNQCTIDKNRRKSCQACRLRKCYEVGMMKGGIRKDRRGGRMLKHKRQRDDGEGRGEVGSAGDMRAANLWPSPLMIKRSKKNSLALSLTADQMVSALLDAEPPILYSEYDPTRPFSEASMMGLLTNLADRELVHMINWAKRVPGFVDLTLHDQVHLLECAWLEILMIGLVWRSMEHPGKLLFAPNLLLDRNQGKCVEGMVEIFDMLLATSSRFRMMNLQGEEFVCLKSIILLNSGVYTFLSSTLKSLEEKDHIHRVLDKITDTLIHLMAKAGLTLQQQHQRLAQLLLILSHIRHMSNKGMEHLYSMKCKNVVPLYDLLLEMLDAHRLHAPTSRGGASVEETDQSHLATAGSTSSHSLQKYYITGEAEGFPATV
# In short: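 Compounds were tested against 0.1 nM (final) 17beta-estradiol in VM7Luc4E2 cells, which express full-length ER-alpha and an ERE-luciferase reporter; luminescence was recorded following 22 h exposure.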
# [18] = biological target: Androgen receptor (Homo sapiens) (UniProt P10275); experiment: qHTS assay to identify small molecule agonists of the androgen receptor (AR) signaling pathway in the presence of an antagonist (AID 1259381; calls by dose curve; note: nearly all actives have a fitted effect of over 15% in size)
# In short: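 Luminescent ONE-Glo read, 30min at room temperature, follows 16hr compound exposure (15 concentrations) of MDA-kb2 cells at 37C, 0% CO2, with nilutamide added at 3.0uM final.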
# [19] = biological target: Estrogen receptor (Homo sapiens) (UniProt P03372); experiment: qHTS assay to identify small molecule agonists of the estrogen receptor alpha (ER-alpha) signaling pathway in the presence of an antagonist (AID 1259383; calls by dose curve; note: top concentration of the series differs between compounds; nearly all actives have a fitted effect of over 15% in size)
# In short: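 Quantitative HTS confirmation: compounds titrated at 15 concentrations onto estrogen-deprived VM7Luc4E2 cells carrying a four-ERE luciferase construct, with ICI-182,780 present at 10.0nM final. Signal is luminescence after 22hr exposure.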
# [20] = qHTS assay to identify small molecule phospholipidosis (PLD) inducers (AID 1259344; active = well fitted curve in the direction sought with a large enough effect; an effect the other way counts as inactive or inconclusive)
# In short: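 Read-out is LipidTOX Red fluorescence (ex 595/em 615) imaged in HepG2 cells after 24 h compound exposure at 37 C, with Hoechst nuclear counterstain (ex 352/em 461) allowing per-cell normalisation.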
SMILES,Potency [1],Potency [2],Potency [3],Potency [4],Potency [5],Potency [6],Potency [7],Potency [8],Potency [9],Potency [10],Potency [11],Potency [12],Potency [13],Potency [14],Potency [15],Potency [16],Potency [17],Potency [18],Potency [19],Potency [20]
CCCCCCCC/C=C/C(=O)O,inactive,inactive,inactive,inactive,inactive,inactive,inactive,inactive,inactive,inactive,inactive,–,–,–,–,–,–,–,–,–
CCCCOC(=O)CCCCC(=O)OCCCC,inactive,inactive,inactive,inactive,–,inactive,inactive,inactive,inactive,inactive,inactive,inactive,inactive,inactive,inactive,–,–,–,–,–
CCCCCCCCCCCCCCCCCC(=O)OCC(CC)CCCC (centres undefined),inactive,inactive,inactive,–,inactive,inactive,inactive,inactive,–,inactive,inactive,–,inactive,inactive,inactive,–,–,–,–,–
CNCc1ccc(NC(=O)c2c[nH]c3c2C(=O)CCC3)cc1,inactive,inactive,inactive,inactive,inactive,inactive,–,inactive,inactive,inactive,inactive,inactive,inactive,–,inactive,–,–,–,–,–
CN(C)CC/C=C1\c2ccccc2Sc2ccc(Cl)cc21,inactive,–,inactive,–,–,–,–,–,29.8 µM (active),inactive,26.6 µM (active),26.6 µM (active),–,23.7 µM (active),18.8 µM (active),29.8 µM (active),inactive,inactive,inactive,–
COc1cc(S(=O)(=O)Nc2ccccc2)c(OC)cc1N,inactive,inactive,inactive,inactive,–,inactive,inactive,inactive,–,inactive,inactive,inactive,inactive,–,–,–,–,–,–,–
CCCCCCCC(=O)Oc1c(Br)cc(C#N)cc1Br,inactive,inactive,inactive,inactive,inactive,–,27.2 µM (active),–,inactive,inactive,inactive,inactive,–,–,–,–,–,–,inactive,–
C[C@@H]1[C@H](O)[C@@H](C)/C=C/C=C\C=C\C=C\C=C\C=C\C=C\[C@H](O[C@@H]2O[C@H](C)[C@@H](O)[C@H](N)[C@@H]2O)C[C@@H]2O[C@](O)(C[C@@H](O)C[C@@H](O)[C@H](O)CC[C@@H](O)C[C@@H](O)CC(=O)O[C@H]1C)C[C@H](O)[C@H]2C(=O)O (stereo in doubt),inactive,–,inactive,inactive,–,inactive,–,–,61.1 µM (active),inactive,–,–,–,61.1 µM (active),–,–,inactive,–,inactive,inactive
CC/C=C\C/C=C\C/C=C\CCCCCCCC(=O)OCC,inactive,inactive,inactive,inactive,inactive,inactive,–,inactive,inactive,inactive,inactive,inactive,–,–,inactive,–,–,–,–,–
Cc1cc(CCC(=O)OCCOCCOCCOC(=O)CCc2cc(C)c(O)c(C(C)(C)C)c2)cc(C(C)(C)C)c1O,inactive,inactive,inactive,inactive,inactive,inactive,inactive,inactive,inactive,inactive,inactive,–,–,inactive,inactive,–,–,–,–,–
C=CC(=O)NC(C)C,inactive,inactive,inactive,inactive,inactive,inactive,inactive,–,–,inactive,inactive,–,–,inactive,inactive,–,–,–,inactive,–
COC(=O)Nc1nc2ccc(C(=O)C3CC3)cc2[nH]1,inactive,inactive,23.7 µM (active),inactive,–,inactive,inactive,inactive,–,inactive,inactive,–,–,inactive,inactive,–,–,–,inactive,–
O=C1[C@@H]2[C@H]3CC[C@H](C3)[C@@H]2C(=O)N1CCCCN1CCN(c2ncccn2)CC1,inactive,–,inactive,inactive,inactive,inactive,inactive,–,–,inactive,inactive,inactive,–,inactive,inactive,–,inactive,–,inactive,inactive
Cc1c(C2(c3cc(Br)c(O)c(Br)c3C)OS(=O)(=O)c3ccccc32)cc(Br)c(O)c1Br,13.3 µM (active),10.5 µM (active),4.2 µM (active),4.2 µM (active),10.5 µM (active),–,–,–,14.9 µM (active),–,–,9.4 µM (active),–,23.6 µM (active),–,–,–,–,–,–
C=Cc1ccc(OC(C)=O)cc1,inactive,–,inactive,inactive,inactive,inactive,inactive,–,–,inactive,inactive,inactive,–,inactive,inactive,inactive,–,inactive,inactive,–
CCC1CCC(CCC(=O)O)C1 (centres undefined),inactive,inactive,inactive,inactive,–,–,inactive,–,inactive,inactive,inactive,inactive,–,–,–,–,–,–,–,–
Nc1nc(-c2ccc([N+](=O)[O-])cc2)cs1,inactive,inactive,12.3 µM (active),–,inactive,inactive,–,inactive,inactive,inactive,inactive,inactive,inactive,inactive,inactive,–,–,–,–,–
CCCC(=O)OC(=O)CCC,inactive,inactive,–,–,inactive,inactive,inactive,inactive,–,inactive,inactive,inactive,inactive,inactive,–,–,–,–,–,–
CCCCCCC(O)CCCCCCCCCCC(=O)OC (centres undefined),inactive,inactive,inactive,–,–,–,–,inactive,inactive,inactive,inactive,–,–,–,–,–,–,–,–,–
